Laboratory results: PubChem BioAssay (Tox21)
Inconclusive results are not listed. Values without a mark were called inactive. Calls of active or inactive are those of the source. The call rests on the fitted dose curve.

Test: p53 small molecule agonists, cell-based qHTS assay with human liver microsomes (AID 1963577);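 on activation: p53 response element beta-lactamase reporter cells with liver microsomes plus NADPH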
Conditions: HCT-116 p53RE-bla with human liver microsomes, ratio, 16 h; series mostly up to 66 µM; activation: at the top concentration
From the text: National Center for Advancing Translational Sciences [NCATS]
Division of Preclinical Innovation [DPI]
U.S. Environmental Protection Agency [EPA]
National Institutes of Environmental Health Sciences [NIEHS]
National Toxicology Program [NTP]
U.S. Food and Drug Administration [FDA]
p53, a tumor suppressor protein, is activated following cellular insult, including DNA damage and other cellular stresses. The activation of p53 regulates cell fate by inducing DNA repair, cell cycle arrest, apoptosis, or cellular senescence. The activation of p53, therefore, is a good indicator of DNA damage and other cellular stresses. […] The activation of the reporter gene under culture conditions can be detected by fluorescence intensity.
Tox21 Assay Protocol Summary:
The p53RE-bla cells were dispensed at 4,000cells/3ul/well in 1536-well black-clear bottom plates. After the assay plates were incubated at 37 C, 5% CO2 incubator for 5 hours, 23 nL of compounds dissolved in DMSO, positive controls or DMSO only was transferred to the assay plate. Following compound addition, 3 uL of human liver microsomes (XenoTech, Kansas City, KS) at final concentration of 0.5 mg/mL and 1uL of Beta-Nicotinamide adenine dinucleotide 2-phosphate (NADPH) at final concentration of 0.5 mg/mL were transferred to the assay plate. The plates were incubated at 37 C for 16 hours. 1 uL of LiveBLAzer detection mixture was added to each well and the plates were incubated at room temperature in the dark for 2 h.
On the % scale 0 is the no-effect control and ±100 the full control effect; potency means the concentration at half of the fitted maximal effect.

Compound	activation	Potency
CS(=O)(=O)c1cc(C(F)(F)F)ccc1C(=O)c1cnoc1C1CC1	-0.791%	–
N#CC(C#N)=Cc1ccc(O)c(O)c1	-6.14% [at 30.3 µM]	–
C[C@@H]1CC[C@@]2(OC1)O[C@H]1[C@@H](O)[C@H]3[C@@H]4CC[C@H]5C[C@@H](O[C@@H]6O[C@H](CO)[C@H](O[C@@H]7O[C@H](CO)[C@@H](O)[C@H](O[C@@H]8OC[C@@H](O)[C@H](O)[C@H]8O)[C@H]7O[C@@H]7O[C@H](CO)[C@@H](O)[C@H](O[C@@H]8O[C@H](CO)[C@@H](O)[C@H](O)[C@H]8O)[C@H]7O)[C@H](O)[C@H]6O)[C@H](O)C[C@]5(C)[C@H]4CC[C@]3(C)[C@H]1[C@@H]2C	-11.4%	–
CN/C(=N\[N+](=O)[O-])NCC1CCOC1 (stereo not given)	-0.159%	–
O=C1C(Cl)C(CCl)CN1c1cccc(C(F)(F)F)c1 (stereo not given)	-6.38%	–
Fc1ccc(C(OCCN2CCN(CCCc3ccccc3)CC2)c2ccc(F)cc2)cc1	-4.64% [at 30.3 µM]	–
CCOc1cc(Oc2ccc(C(F)(F)F)cc2Cl)ccc1[N+](=O)[O-]	–	inactive
CC(C)[C@H](C(=O)OC(C#N)c1cccc(Oc2ccccc2)c1)c1ccc(OC(F)F)cc1 (stereo not given in full)	-4.8%	–
C[C@]12C=CC(=O)C=C1CC[C@@H]1[C@@H]2CC[C@@]2(C)[C@H]1CC[C@]2(C)O	-2.44% [at 30.3 µM]	–
Clc1cc(Cl)c(-c2cc(Cl)c(Cl)cc2Cl)cc1Cl	-0.206% [at 30.3 µM]	–
c1cc[c]([Sb]([c]2ccccc2)[c]2ccccc2)cc1	-15.8%	–
c1ccc(C2CC2)c(OCC2=NCCN2)c1	2.79% [at 30.3 µM]	–
C/C(=C\c1ccccc1)[N+](=O)[O-]	-0.495%	–
ClC1=C(Cl)[C@]2(Cl)[C@@H]3[C@H]4C[C@H]([C@@H]5O[C@H]45)[C@@H]3[C@@]1(Cl)C2(Cl)Cl	-5%	–
FC(F)(F)c1cccc(C2=CCN(CCc3ccc4ccccc4c3)CC2)c1	2.48% [at 30.3 µM]	–
Cc1ccc([N+](=O)[O-])[c]2c1[O][Hg]2	-7.46% [at 30.3 µM]	–
CCCCP(CCCC)CCCC	2.3%	–
COC(=O)C(C)N(C(=O)Cc1ccccc1)c1c(C)cccc1C (stereo not given)	0.141%	–
COc1cc(C[C@@H](C)N)c(OC)cc1Br	-2.02%	–
CCOP(=S)(OCC)SCn1nnc2ccccc2c1=O	–	3.24 µM (active)

Compound	activation	Potency
Cc1ncc(C[n+]2csc(CCO)c2C)c(N)n1	0.584%	–
[Hg+2].[I-].[I-]	-8.55%	–
CC(C)C(=O)Cl	1.92%	–
C[C@]12CC[C@H]3[C@@H](CCC4=CC(=O)CC[C@@H]43)[C@@H]1CC[C@@H]2OC(=O)CCc1ccco1	-12% [at 30.3 µM]	–
CCOP(=O)(OCC)O/C(=C/Cl)c1ccc(Cl)cc1Cl	–	2.57 µM (active)
CC(O)C(=O)[O][Hg][c]1ccccc1 (stereo not given)	-8.23%	–
Brc1ccc(Oc2ccc(Br)cc2Br)c(Br)c1	-2.23%	–
CCCCCCCCCCCCN=C(N)N	0.2% [at 2.33 µM]	–
C[N+](C)(C)CC1CO1 (stereo not given)	1.93%	–
CCCCCCCC(=O)Cl	2.6%	–
CC(=O)c1cc(C(C)(C)C)cc2c1CCC2(C)C	-1.17%	–
Oc1ccc(Cl)c(Cl)c1Cl	1.39%	–
CC(C(O)c1ccccc1)N(C)C/C=C/c1ccccc1 (stereo not given)	-1.98% [at 30.3 µM]	–
Cn1cc(C2=C(c3cn(C4CCN(Cc5ccccn5)CC4)c4ccccc34)C(=O)NC2=O)c2ccccc21	-10.1% [at 30.3 µM]	–
CC(=O)[C@H]1CC[C@H]2[C@@H]3CC[C@H]4C[C@H](O)CC[C@]4(C)[C@H]3C(=O)C[C@]12C	-16.8% [at 30.3 µM]	–
O=C(Nc1ccccc1-c1ccc(Cl)cc1)c1cccnc1Cl	-14.2%	–
NCCCNCCCN	-1.13%	–
CCN(CC)C(=O)N[C@@H]1C=C2c3cccc4[nH]cc(c34)C[C@@H]2N(C)C1	-8.85% [at 30.3 µM]	–
ClCCCN1CCN(c2cccc(Cl)c2)CC1	-0.564% [at 30.3 µM]	–
CCOC(=O)OC1=C(c2cc(C)ccc2C)C(=O)NC12CCC(OC)CC2 (stereo not given)	-10.3%	–
